# According to the supplement of paper PMC10105736:
# B1: Hsp60B (protein)
# chain: MFRSCVPKAITSSRCFARMYSKDVRFGSGVRAMMIRGVDILADAVAVTMGPKGRSVIVERPWTSPKITKDGFTVARSIALKDQHMNLGAKLVQDVADNTNESAGDGTTTATVLARAIAKEGFNQITMGANPVEIRRGVMLAVDVVKDKLKEMSKAVETREEIQQVATLSANGDTEIGRLIGEATDKVGPRGTITVKDGKRLKDELNIIQGLRFDNGYVSPFFVNSSKGSKVEFANALVMISLKKITGLSQIVKGLEQSLRQRRPLIIIAEDISGEALNALVLNKLRLGLQVCAVKSPSYGHHRKELIGDISAATGATIFGDDINYSKMEEAKLEDLGQVGEAVISKDSTMLLQGKPKTGLLEMRIQQIQDELAEKQIKPEQRDRLRQRLSALTKGVAVLHIGGGSEVEVNEKKDRVVDALNATRAAIEEGIVPGGGTAFLRCIPYLQELKTESADLQKGVDIVCNALRMPCQTIAQNAGVDGPMVVAKVLNGSEDYGYDAMGDEYCRLVEKGIIDPTKVLRTAITDAAGVASLLSTTEVVITDSRNDDLLSKLSGAGGGMDDGLDMNMGGLEELAALSGLGGMGGMGGMGGMGGMGGMGGGFGGMGAGGGMSASASNDGPTAEEMNEMVKAIPGMEQVEVRDIDSGMM
# B2: Srp68 (protein)
# chain: MVVQEDNPNTGDVQEKTETAPVAEPSKIFTVEILHMIKDAQQQHGLRHGDFQRYRGYCSRRIRRLRKALKYPQGDKRHFKRRDVTIGQLTGKKADERFIHIPLICAERAWAYAMQLKQESNTEPRKRFHLVNKLRRACFYALQLQELCNTEAFDARTKLECEAYVAWMHGTLHFELQLWKTAGEHLKRAQVVYENLGKALPEDEQELYRAKVNEFTPNLRYCAYNISGGASGGKIDEILELRAQGVLENLDVLVSQTKTESSEGLQTIDWRGRKVTVRPEKVRLFLLSAQELDKSLAKTTKQDAKIELIERILMDCKDAIQAVRDEIKQDPKLRSLTTGQTVSGVQYLLAYLSYIRHSRTLQRNLCLVEQAKLNFYDPNLQSQQNVGDGKRVRPQDLARLYEIILQNVTEMQQINGLEDDATYQSEVENLAITFKAFRCYYIALTLIDIKKWKEAVALYERASNYATEALKGKSSPEFQLQEELKKVVSAIDGCKFSAHAYSVLEDDNSEESGTTTKSQKTTKPLYERLSLYKEDQSLHTKAPNVFKLTPDMEPIPCKPIFFDLAMTYVELPSLEGKLESPGKKGASITGFVKGFLGWGGGGNK
# B3: CG33108 (protein)
# chain: MSNISSVAPPPPPPPMIVTPSTPATTKERPVGDNITTDECTWACEYPEVQKGCYLSRVCQYTPPKHCQYYSVNSIVQVGPTCGLVALSMLLGGSPTADDLLKDAIDQEYTLNGELFSAQYLFELTRKHMPGPAACQLHVGPLDCKKVKELLKAGGCLLVPYDADVNHAPCVKNGHRAHWALIVGYLVDTQDRFYVLARHGKSRNLAVWPLDTLSQSNENLKEFAQPKGYPDDEFLLPPGGIGGSLGLNERCILVNGLPKQVIHVRWS
# B4: rswl (protein)
# chain: MLKHFARWRLGSQLLKGCAAPVRQASKTSSAENLIAGTEEPQKKFVNPFSQPAPALSNDTISENKEERDKRLKVLQLEADIAHQEGRRVPSLEFFKDHHWEHVLTLPTKSARIKYFGYLWQIEMKKEADQRKKAERAKEAERRVAEMRKEREENTHIIYGLGHTSLFLRIYDTTINHWQNNRLTRAMQFAPKMVLDCSYDEHMNNREATYAAKQLMMCFAENRMNDEPFDLHYCNTQMDSRCMQSLQRYIPTMHNPEFPINLHSKCFTELFPKQNLVYLTPHCREDLVTYNPDDIYIVGAMVDTMNNEPLSLAKAKRLGLRMARLPLDRYLQWGSGSGKSLTLNQMINIMLDLKKTGDWDTALKHVPRRKVVQNEFQPRREKDHWSTGTRARKLNMRIDHLFDFDENRRQATSYATPQNVRQRREGLEFQLDTWATGKQKKKQRQN
# B5: Pfdn5 (protein)
# chain: MAATPSAPAKSEMIDLTKLSPEQLIQIKQEFEQEITNVQDSLSTLHGCQAKYAGSKEALGTFQPNWENRQILVPLTSSMYVPGRVKDLNRFVIDIGTGYYIEKDLEGSKDYFKRRVEYVQEQIEKIEKIHLQKTRFYNSVMSVLEMKQAAAAKLQSQQQSQPAVTQSS
# B6: Cpn (protein)
# chain: MEPGTIPSPVSAPVAAPVTPSAVAAPVQVVSPAAVAPAPAAPIAVTPVAPPPTLASVQPATVTIPAPAPIAAASVAPVASVAPPVVAAPTPPAASPVSTPPVAVAQIPVAVSAPVAPPVAATPTPVAPIPVAAPVIATPPVAASAPTPAAVTPVVSPVIATPPVVPANTTVPVAAPVAAVPAAVPVVAPVLAPAVAPAVAPVVAETPAPPPVAEIPVATIPECVAPLIPEVSVVATKPLAAAEPVVVAPPATETPVVAPAAASPHVSVAPAVETAVVAPVSASTEPPVAAATLTTAPETPALAPVVAESQVAANTVVATPPTPAPEPETIAPPVVAETPEVASVAVAETTPPVVPPVAAESIPAPVVATTPVPATLAVTDPDVTASAVPELPPVIAPSPVPSAVAETPVDLAPPVLPPVAAEPVPAVVAEETPETPAPASAPVTIAALDIPEVAPVIAAPSDAPAEAPSAAAPIVSTPPTTASVPETTAPPAAVPTEPIDVSVLSEAAIETPVAPPVEVTTEVAVADVAPPEAAADLIIEPVEPPAPIPDLLEQTTSVPAVEAAESTSSPIPETSLPPPNEAVASPEVAVAPITAPEPIPEPEPSLATPTEPIPVEAPVVIQEAVDAVEVPVTETSTSIPETTVEYPVAEKVLDPAITEAPVTTQEPDVANINDGAPATEITTPAVEIVTAAAEVSDTAIPLIDPPVPQEIAVAEIPETETKPAEVIVEQSTIPIEAPVPEVSKYAEPVISEAPAAEVPITAGDNPDNTSVGISEVVPTIAEKAVEEVPTSEIPEQSSSPSDSVPVAKITPLLRDLQTTDVSLLAIAATLDAIGEKLKDQKARNQQVMDRLCEIEKILGPPKSN
# B7: msl-2 (protein)
# chain: MAQTAYLKVTRIAMRSASNLSKRRVEELNSGLGELRQLLSCVVCCQLLVDPYSPKGKRCQHNVCRLCLRGKKHLFPSCTQCEGCSDFKTYEENRMMAAQLLCYKTLCVHLLHSALFGELAGMRPQVARELVPRIKLPPKTTQEFIREGSNISDTFDIFLPQPDLPFLKDMPTSLPAETPPTSAVTTPELPYDHHLNISDIEAEAAATAEQGHFSPLPLLPTGSRMGMLSHAGQIVIATESSESGFMDQAWTDQVDLSGTVSVSKYTNSGNNFAVSYVMPTSATTKFDPQELQIGQVVQMADSTQLAVLAAVEETVETSTQLTVLSTTVEETVETSTQLEVLTSAEEPNEISDQLANLQVEESDEALVEETVEEAEGTSIPSEVVAEHMEEDQHLDVHTSQSPTQTEMEEAVEEHVATKTQLGHVQTELQDAESLQKDFEDAKAAAEEAKEKEKDLHAISAELQKEDSDEPTLKRKRTRTLKASQAAKIEPVPSEVKTKVQSGKGALRRIRGKDKEEKVKPPKPKCRCGISGSSNTLTTCRNSRCPCYKSYNSCAGCHCVCCKNPHKEDYVESDEDDDLEDFEMPKDVPEPMTQSEEPVVAEPRQEENSMAPPDSSAPISLVPLNNLQQSQHPLVLVQNEKGEYQGFNIFQGSKPLDPVTVGFTIRVQLQHTDGFGSLPQYAYIMPTIDPPNPPAPSLSPPPPPAPDREVIEPPAKKFRTSRTRRGRANFSALDTVDELVSGGSRSNSAAGDRSSATDNAHSLFEEIMSGSDDL
# B8: HBS1 (protein)
# chain: MSRHRIVRTMDYNDEYDGYDDIYGHSVEDEHCISPTDAQQWLYDRARGQQSISAFISKNKDIQEEEADEDEDEDAAFAKARRDSESFQMPQLDEIEQAKLSSCVDEVRSVVGDAVSERRIVETSMKFDYDMQKILDEILNEETNKSAKPAVNKMKAPAAPVLPKTVSKTVPTPPPKISLKEPRRGFEIPSPKVPSSPVVSGRNTPVDISAGDDISRSSATVFKVSKEQAVRNARQLYEKERADQKSHIHMIVIGHVDAGKSTLMGHLLYDTGNVSQRVMHKHEQESKKLGKQSFMYAWVLDETGEERARGITMDVGQSRIETKTKIVTLLDAPGHKDFIPNMISGATQADVALLVVDATRGEFESGFELGGQTREHAILVRSLGVNQLGVVINKLDTVGWSQDRFTEIVTKLKSFLKLAGFKDSDVSFTPCSGLTGENLTKKAQEPALTNWYSGRHLLDVIENFKIPERAIDRPLRMSVSDIYKGTGSGFCISGRVETGVLCLNDKVLVGASREQAQVKSLTMNEFPQTCVFAGDQVSVTLPALDINNVTVGCIISDPQTPIPVTTRFQARIIVFNVKVPITMGFPVLLHHQSLIEPAVVCKLTASIHKSTGEVVKKKPRCLGNNSCALVELETSRPICIERYADFKELGRVMLRVAGVTIAAGMVTKIR
# B9: Clp (protein)
# chain: MDILLANVSGLQFKAERDLIEQVGAIPLPFYGMDKSIAAVCNFITRNGQECDKGSACPFRHIRGDRTIVCKHWLRGLCKKGDQCEFLHEYDMTKMPECYFYSRFNACHNKECPFLHIDPQSKVKDCPWYKRGFCRHGPHCRHQHLRRVLCMDYLAGFCPEGPSCKHMHPHFELPPLAELGKDQLHKKLPTCHYCGELGHKANSCKQYVGSLEHRNNINAMDHSGGHSGGYSGHSGHIEGADDMQSNHHSQPHGPGFVKVPTPLEEITCYKCGNKGHYANKCPKGHLAFLSNQHSHK
# B10: Coprox (protein)
# chain: MNALRHTISLVSLGTFQLVRRTRGPHARGFLLGTGLGLASFSAVTYAHSAEAVDPKVNGVQMNTSRFMAEPITDSKALLGDKENMRHRMEILIMEIQAEFCRALEAEENCGQKFKVDRWERPEGGGGITCVLQDGDVFEKAGVNISVVTGSLPPAAVQQMRARGKNLKEGASLPFFASGVSAVIHPRNPHVPTIHFNYRYFEVETAKGEKQWWFGGGTDLTPYYLCEKDASHFHQTLKSACDEHDPTYYPRFKKWCDDYFRIKHRNESRGIGGIFFDDIDSPNQEAAFNFVSSCARAVIPSYVPLVRKHKNREYGNNERQWQLLRRGRYVEFNLIYDRGTKFGLYTPGARYESILMSLPLHARWEYMHEPKSQSEEGKLMKVLKNPKDWV
# Assays:
# Experiment in all cases: MAPPIT interaction score (arbitrary units); higher = stronger binary interaction signal, active = hit call of the paper;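 active = MAPPIT score above the 99th percentile of random reference set scores in the same batch; inactive = at or below it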
# JMJD4 = settings: MAPPIT configuration: N-N; pair source set: Curagen_low_conf
# Pdha = settings: MAPPIT configuration: N-N; pair source set: Lit-BS-16
# Pih1D1 = settings: MAPPIT configuration: N-N; pair source set: Finley_Y2H
# Sms = settings: MAPPIT configuration: N-N
# Jheh2 = settings: MAPPIT configuration: N-N; pair source set: Lit-BS-16
# LRR = settings: pair source set: RRS
# Jupiter = settings: MAPPIT configuration: N-N; pair source set: DPIM
# Pfdn2 = settings: MAPPIT configuration: N-N; pair source set: Lit-BM-16
# Kaz = settings: MAPPIT configuration: N-N; pair source set: Curagen_low_conf
# JIL-1 = settings: MAPPIT configuration: N-N; pair source set: Lit-BM-16
# TrxT = settings: MAPPIT configuration: N-N; pair source set: screen_2
# Ing3 = settings: MAPPIT configuration: N-N; pair source set: Curagen_low_conf
# Ilp6 = settings: pair source set: RRS
# 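Further: HEK293T cells with Epo stimulation, STAT-responsive firefly luciferase reporter, fold induction versus unstimulated cells divided by the larger fold induction of two negative controls lacking either bait or prey.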
binder,measurement,setting,value
B1,MAPPIT interaction score,JMJD4,0.939 (inactive)
same,MAPPIT interaction score,Pdha,1.16 (inactive)
same,MAPPIT interaction score,Pih1D1,0.845 (inactive)
same,MAPPIT interaction score,Sms; pair source set: Finley_Y2H,1.94 (inactive)
same,MAPPIT interaction score,Sms; pair source set: Lit-BM-16,1.8 (inactive)
B2,MAPPIT interaction score,Jheh2,-0.0601 (inactive)
B3,MAPPIT interaction score,LRR; MAPPIT configuration: N-C,1.24 (inactive)
same,MAPPIT interaction score,LRR; MAPPIT configuration: N-N,-0.128 (inactive)
B4,MAPPIT interaction score,Jupiter,0.211 (inactive)
B5,MAPPIT interaction score,Jupiter,-0.0979 (inactive)
same,MAPPIT interaction score,Pfdn2,5.87 (active)
B6,MAPPIT interaction score,Kaz,0.293 (inactive)
B7,MAPPIT interaction score,JIL-1,0.418 (inactive)
same,MAPPIT interaction score,TrxT,0.135 (inactive)
B8,MAPPIT interaction score,Ing3,0.0794 (inactive)
B9,MAPPIT interaction score,Jupiter,-0.085 (inactive)
B10,MAPPIT interaction score,Ilp6; MAPPIT configuration: N-C,0.0185 (inactive)
same,MAPPIT interaction score,Ilp6; MAPPIT configuration: N-N,-0.101 (inactive)
